Data from PubChem BioAssay.
Active and inactive are the calls of the source.

How the values were obtained:
[1] = system: PRMT1 (protein arginine N-methyltransferase 1); assay: PRMT1 binders on small-molecule microarrays, primary screen, biochemical, small-molecule microarray, 635 nm fluorescence (AID 1088); details: small-molecule microarray binding, higher = more signal;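 further: binding of Prmt1 protein to compounds spotted on small-molecule microarray slides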
[2] = yeast growth modulation, basal conditions, primary screen, YJM789 clinical isolate, OD600, 24 h (AID 1089);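 further: growth of clinical yeast isolate S. cerevisiae YJM 789 seeded 1000 cells per well; test concentration not given here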; details: S. cerevisiae YJM789 growth, higher = more signal, called active from +8 up or from −8 down
[3] = fission yeast growth modulation, primary screen, strain 972, OD600, 24 h, no modulator (AID 1090);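 further: basal condition with compound alone and no growth modifier present; test concentration not given here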; details: S. pombe 972 growth, higher = more signal, called active from +8 up or from −8 down
[4] = S. cerevisiae growth modulation with rapamycin, primary screen, strain BY4716, OD600, 96 h (AID 1091); details: higher = more signal, called active from +8 up or from −8 down; further: test concentration not given here
[5] = molecular target: Torsin-1A-interacting protein 2 (Homo sapiens) (UniProt Q8NFQ8); assay: LULL1 binders on small-molecule microarray, primary screen, cell lysate, human LULL1 lysate, 635/667 nm fluorescence (AID 1092); details: hLULL1 lysate binding, 635 nm fluorescence, higher = more signal;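 further: probe is lysate of COS7 cells overexpressing human LULL1; score merges per-feature 667 nm fluorescence with signal-to-noise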
Chain of Torsin-1A-interacting protein 2 (Homo sapiens) (Q8NFQ8 whole entry, looked up): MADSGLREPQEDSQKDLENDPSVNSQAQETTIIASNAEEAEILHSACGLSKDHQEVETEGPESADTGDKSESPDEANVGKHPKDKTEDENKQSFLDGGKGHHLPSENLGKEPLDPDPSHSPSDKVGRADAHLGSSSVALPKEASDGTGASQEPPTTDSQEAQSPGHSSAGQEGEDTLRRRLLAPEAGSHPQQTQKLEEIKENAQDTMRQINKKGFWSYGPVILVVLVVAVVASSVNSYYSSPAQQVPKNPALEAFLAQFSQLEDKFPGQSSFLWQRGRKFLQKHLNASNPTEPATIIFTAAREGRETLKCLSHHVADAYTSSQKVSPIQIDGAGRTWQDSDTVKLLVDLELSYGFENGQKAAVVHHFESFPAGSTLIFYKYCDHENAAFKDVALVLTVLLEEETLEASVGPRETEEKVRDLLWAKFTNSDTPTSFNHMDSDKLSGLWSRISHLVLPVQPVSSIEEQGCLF

[6] = E. coli growth modulation, two-sided OD650, primary screen, E. coli filamentation project, strain DRC41, 24 h (AID 1093); details: OD650, 24 h, higher = more signal, called active from +8 up or from −8 down;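 further: MC1000 strain lacking acrAB efflux and sulA so SOS filamentation is blocked; test concentration not given here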
[7] = small-molecule microarray binders of probe aLefty2, primary screen, biochemical, biotinylated probe, 635/667 nm fluorescence (AID 1094); details: higher = more signal;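 further: score merges spot fluorescence near 667 nm with spot signal-to-noise ratio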
[8] = system: Noggin (protein binding on small-molecule microarray); assay: Noggin binders on small-molecule microarray, primary screen, biochemical, 635/667 nm fluorescence (AID 1095); details: 635 nm fluorescence, higher = more signal;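 further: score merges 667 nm feature fluorescence with signal to noise over triplicate slides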
[9] = molecular target: Neurogenic locus notch homolog protein 3 (Homo sapiens) (UniProt Q9UM47); assay: NOTCH3 binders on small-molecule microarray, primary screen, biochemical, 635/667 nm fluorescence (AID 1096); details: NOTCH3 binding, 635 nm fluorescence, higher = more signal
Chain of Neurogenic locus notch homolog protein 3 (Homo sapiens) (Q9UM47 whole entry, looked up): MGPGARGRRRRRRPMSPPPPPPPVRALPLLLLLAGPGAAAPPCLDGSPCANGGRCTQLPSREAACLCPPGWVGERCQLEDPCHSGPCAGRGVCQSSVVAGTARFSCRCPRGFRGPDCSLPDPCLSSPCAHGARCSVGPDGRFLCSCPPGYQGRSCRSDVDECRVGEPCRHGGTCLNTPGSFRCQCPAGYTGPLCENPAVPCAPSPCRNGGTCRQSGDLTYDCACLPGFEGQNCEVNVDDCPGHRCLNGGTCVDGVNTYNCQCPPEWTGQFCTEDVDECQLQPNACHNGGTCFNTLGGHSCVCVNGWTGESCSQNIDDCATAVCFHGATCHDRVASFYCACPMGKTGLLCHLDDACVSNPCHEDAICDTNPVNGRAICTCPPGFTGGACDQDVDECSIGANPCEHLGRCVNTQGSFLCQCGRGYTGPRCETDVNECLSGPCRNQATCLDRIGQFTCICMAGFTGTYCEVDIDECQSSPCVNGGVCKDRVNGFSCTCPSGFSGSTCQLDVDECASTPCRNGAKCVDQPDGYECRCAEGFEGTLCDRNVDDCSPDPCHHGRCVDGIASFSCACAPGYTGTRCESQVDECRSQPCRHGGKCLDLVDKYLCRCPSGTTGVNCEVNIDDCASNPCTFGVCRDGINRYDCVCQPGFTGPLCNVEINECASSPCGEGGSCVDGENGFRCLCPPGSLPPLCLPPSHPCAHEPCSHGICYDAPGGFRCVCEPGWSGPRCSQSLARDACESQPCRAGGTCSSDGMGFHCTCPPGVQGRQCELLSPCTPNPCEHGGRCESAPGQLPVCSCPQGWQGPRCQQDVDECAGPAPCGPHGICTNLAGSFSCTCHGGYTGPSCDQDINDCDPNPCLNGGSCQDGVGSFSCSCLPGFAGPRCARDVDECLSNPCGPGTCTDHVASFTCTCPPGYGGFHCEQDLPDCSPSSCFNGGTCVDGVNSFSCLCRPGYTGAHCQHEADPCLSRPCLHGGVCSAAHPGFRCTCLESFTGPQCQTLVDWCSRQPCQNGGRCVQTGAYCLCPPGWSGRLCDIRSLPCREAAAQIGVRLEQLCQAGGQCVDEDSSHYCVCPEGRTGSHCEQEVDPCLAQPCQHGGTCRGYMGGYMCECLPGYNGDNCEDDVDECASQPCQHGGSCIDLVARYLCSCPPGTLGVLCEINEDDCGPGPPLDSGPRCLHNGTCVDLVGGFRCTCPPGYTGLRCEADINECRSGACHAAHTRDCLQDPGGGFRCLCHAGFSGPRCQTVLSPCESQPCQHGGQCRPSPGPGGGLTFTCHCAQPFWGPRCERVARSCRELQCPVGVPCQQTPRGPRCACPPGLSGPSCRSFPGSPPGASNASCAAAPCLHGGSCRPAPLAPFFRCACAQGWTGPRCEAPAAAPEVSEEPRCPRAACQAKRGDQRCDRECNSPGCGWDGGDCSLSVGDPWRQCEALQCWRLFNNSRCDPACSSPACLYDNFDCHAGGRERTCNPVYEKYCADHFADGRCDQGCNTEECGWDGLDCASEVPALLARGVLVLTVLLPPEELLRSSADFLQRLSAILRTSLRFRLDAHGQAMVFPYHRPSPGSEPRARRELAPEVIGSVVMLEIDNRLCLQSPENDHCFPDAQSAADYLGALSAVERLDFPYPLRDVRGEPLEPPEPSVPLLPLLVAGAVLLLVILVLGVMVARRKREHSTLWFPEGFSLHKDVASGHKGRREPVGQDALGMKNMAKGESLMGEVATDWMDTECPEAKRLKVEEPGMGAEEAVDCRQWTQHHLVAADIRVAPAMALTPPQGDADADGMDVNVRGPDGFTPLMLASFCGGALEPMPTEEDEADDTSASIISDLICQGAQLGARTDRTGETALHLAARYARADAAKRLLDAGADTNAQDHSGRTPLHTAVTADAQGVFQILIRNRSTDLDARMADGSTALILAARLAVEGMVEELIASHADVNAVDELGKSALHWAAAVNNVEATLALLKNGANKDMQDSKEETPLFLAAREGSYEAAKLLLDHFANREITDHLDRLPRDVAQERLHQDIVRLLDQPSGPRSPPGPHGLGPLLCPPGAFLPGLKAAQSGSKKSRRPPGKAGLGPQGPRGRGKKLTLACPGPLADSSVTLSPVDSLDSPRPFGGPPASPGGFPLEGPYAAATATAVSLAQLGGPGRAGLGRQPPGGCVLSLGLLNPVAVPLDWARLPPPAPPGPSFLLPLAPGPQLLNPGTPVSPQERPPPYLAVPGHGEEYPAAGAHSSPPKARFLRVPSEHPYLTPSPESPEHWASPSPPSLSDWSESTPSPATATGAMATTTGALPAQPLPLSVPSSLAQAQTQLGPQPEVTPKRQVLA

[10] = small-molecule microarray binders of probe aEGFR, primary screen, biochemical, biotinylated probe, 635/667 nm fluorescence (AID 1097); details: higher = more signal;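 further: probe is a biotinylated anti-EGFR antibody binding compounds printed on slides; score combines fluorescence near 667 nm and signal to noise of each spot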
[11] = system: Plasmodium falciparum Sir2 (PF13_0152, Sir2A); assay: pfSir2 binders on small-molecule microarrays, primary screen, biochemical, small-molecule microarray, 635 nm fluorescence (AID 1098); details: small-molecule microarray binding, fluorescence 635 nm; higher = more signal;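 further: score merges spot fluorescence intensity with its signal-to-noise ratio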
[12] = small-molecule microarray binders of probe aDKK1, primary screen, biochemical, biotinylated probe, 635/667 nm fluorescence (AID 1099); details: higher = more signal;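 further: score merges 667nm spot fluorescence with signal to noise across triplicate slides; reference of the scale not given here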
[13] = small-molecule microarray binders of probe aCHRDL2, primary screen, biochemical, biotinylated probe, 635/667 nm fluorescence (AID 1100); details: higher = more signal
[14] = splicing luciferase reporter signal modulators, primary screen, spliceosome inhibition project, cell-based, HEK293, splice +/- reporter (AID 1101); details: luminescence, 24 h, higher = more signal, called active from +8 up or from −8 down;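 further: HEK293 cells carrying a splicing-competent luciferase reporter gene; test concentration not given here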
[15] = molecular target: Fibroblast growth factor 10 (Homo sapiens) (UniProt O15520); assay: FGF10 binders on small-molecule microarrays, primary screen, biochemical, small-molecule microarray, 635 nm fluorescence (AID 1102); details: FGF10 binding, fluorescence 635 nm, higher = more signal
Chain of Fibroblast growth factor 10 (Homo sapiens) (O15520 whole entry, looked up): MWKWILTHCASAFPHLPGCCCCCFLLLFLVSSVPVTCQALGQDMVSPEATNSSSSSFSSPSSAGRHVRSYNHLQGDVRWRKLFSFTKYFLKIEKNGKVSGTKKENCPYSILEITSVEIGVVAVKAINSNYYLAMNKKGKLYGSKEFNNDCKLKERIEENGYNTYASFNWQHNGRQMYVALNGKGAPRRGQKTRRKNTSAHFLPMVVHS

[16] = system: glycogen synthase kinase-3 (GSK3A per assay name; protocol says GSK3B); assay: GSK3 binders on small-molecule microarrays, primary screen, biochemical, small-molecule microarray, 635 nm fluorescence, GSK3A (AID 1103); details: small-molecule microarray binding, fluorescence 635 nm; higher = more signal; further: the record names both GSK3A and GSK3B
[17] = molecular target: Epidermal growth factor receptor (Homo sapiens) (UniProt P00533); assay: EGFR binders on small-molecule microarrays, primary screen, biochemical, small-molecule microarray, 635 nm fluorescence (AID 1104); details: EGFR binding, higher = more signal;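 further: score merges 667 nm emission intensity with spot signal to noise over triplicate slides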
Chain of Epidermal growth factor receptor (Homo sapiens) (P00533 whole entry, looked up): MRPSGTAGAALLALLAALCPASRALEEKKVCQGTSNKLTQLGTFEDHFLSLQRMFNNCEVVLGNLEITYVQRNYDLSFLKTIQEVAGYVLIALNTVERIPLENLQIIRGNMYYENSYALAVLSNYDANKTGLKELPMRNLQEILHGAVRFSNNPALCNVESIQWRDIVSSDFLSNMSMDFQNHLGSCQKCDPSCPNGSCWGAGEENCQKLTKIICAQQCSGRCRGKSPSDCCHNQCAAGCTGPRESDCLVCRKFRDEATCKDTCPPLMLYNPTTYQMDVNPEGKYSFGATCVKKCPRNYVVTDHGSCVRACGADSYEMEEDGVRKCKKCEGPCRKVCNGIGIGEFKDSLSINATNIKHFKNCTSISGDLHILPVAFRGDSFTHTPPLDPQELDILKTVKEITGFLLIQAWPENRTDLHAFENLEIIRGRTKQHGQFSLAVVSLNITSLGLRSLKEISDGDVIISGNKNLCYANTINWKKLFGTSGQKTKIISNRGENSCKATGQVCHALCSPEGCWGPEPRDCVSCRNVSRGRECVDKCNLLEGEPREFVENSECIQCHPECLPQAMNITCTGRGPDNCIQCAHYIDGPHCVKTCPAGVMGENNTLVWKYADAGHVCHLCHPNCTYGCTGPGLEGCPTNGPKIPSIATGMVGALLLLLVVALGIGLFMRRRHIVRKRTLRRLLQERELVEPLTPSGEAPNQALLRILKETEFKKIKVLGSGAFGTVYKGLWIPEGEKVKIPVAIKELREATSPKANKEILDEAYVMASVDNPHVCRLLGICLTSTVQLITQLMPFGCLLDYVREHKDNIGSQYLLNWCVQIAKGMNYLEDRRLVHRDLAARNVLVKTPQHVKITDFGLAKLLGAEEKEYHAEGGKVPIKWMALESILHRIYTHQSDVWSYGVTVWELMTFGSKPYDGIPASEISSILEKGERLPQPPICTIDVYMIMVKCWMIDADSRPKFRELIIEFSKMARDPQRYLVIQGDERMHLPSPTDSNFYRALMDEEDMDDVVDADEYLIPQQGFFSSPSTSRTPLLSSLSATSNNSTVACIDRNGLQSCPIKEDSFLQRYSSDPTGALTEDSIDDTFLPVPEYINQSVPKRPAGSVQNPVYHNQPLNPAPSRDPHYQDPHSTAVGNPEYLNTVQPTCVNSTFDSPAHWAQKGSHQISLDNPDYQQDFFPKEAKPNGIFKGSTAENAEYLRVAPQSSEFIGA

[18] = molecular target: Follistatin-related protein 3 (Homo sapiens) (UniProt O95633); assay: FSTL3 binders on small-molecule microarrays, primary screen, biochemical, small-molecule microarray, 635 nm fluorescence (AID 1105); details: FSTL3 binding, higher = more signal;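 further: score merges emission near 667 nm and signal to noise per printed spot across three slides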
Chain of Follistatin-related protein 3 (Homo sapiens) (O95633 whole entry, looked up): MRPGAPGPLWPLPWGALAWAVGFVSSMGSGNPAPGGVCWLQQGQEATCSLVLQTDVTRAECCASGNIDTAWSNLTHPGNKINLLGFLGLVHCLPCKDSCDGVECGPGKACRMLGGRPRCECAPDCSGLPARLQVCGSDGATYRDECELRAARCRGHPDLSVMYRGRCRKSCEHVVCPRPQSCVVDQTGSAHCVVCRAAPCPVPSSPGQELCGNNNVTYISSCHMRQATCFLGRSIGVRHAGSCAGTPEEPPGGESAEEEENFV

[19] = molecular target: Dickkopf-related protein 1 (Homo sapiens) (UniProt O94907); assay: DKK1 binders on small-molecule microarrays, primary screen, biochemical, small-molecule microarray, 635 nm fluorescence scan (AID 1106); details: DKK1 binding, higher = more signal;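 further: score merges emission near 667 nm with signal to noise over three replicate slides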
Chain of Dickkopf-related protein 1 (Homo sapiens) (O94907 whole entry, looked up): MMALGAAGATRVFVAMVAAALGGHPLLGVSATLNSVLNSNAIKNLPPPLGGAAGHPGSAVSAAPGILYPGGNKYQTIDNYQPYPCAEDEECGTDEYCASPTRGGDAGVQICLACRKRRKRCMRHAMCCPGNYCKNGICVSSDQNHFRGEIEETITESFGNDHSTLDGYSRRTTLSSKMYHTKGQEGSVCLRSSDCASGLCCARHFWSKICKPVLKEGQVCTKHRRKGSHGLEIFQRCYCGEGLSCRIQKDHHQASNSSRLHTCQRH

[20] = system: Inhibin beta A chain (activin A); assay: INHBA (activin A) binders on microarrays, primary screen, biochemical, small-molecule microarray, 635 nm fluorescence scan (AID 1107); details: small-molecule microarray binding, higher = more signal;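 further: mouse activin A protein probed at 4.33 µg/mL on printed slides; score merges bound-protein fluorescence near 667 nm with spot signal-to-noise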

SMILES | composite z-score [1] | z-score [2] | z-score [3] | z-score [4] | composite z-score [5] | z-score [6] | composite z-score [7] | composite z-score [8] | composite z-score [9] | composite z-score [10] | composite z-score [11] | composite z-score [12] | composite z-score [13] | z-score [14] | composite z-score [15] | composite z-score [16] | composite z-score [17] | composite z-score [18] | composite z-score [19] | composite z-score [20]
O=P(NCC1(CC2(c3ccccc3)CO2)CC1)(c1ccccc1)c1ccccc1 (stereo not given) | -0.878 | -0.468 (inactive) | 1.08 (inactive) | 0.236 (inactive) | 3.14 | 0.31 (inactive) | -0.132 | -1.44 | -1.19 | -0.207 | 1.57 | 0.29 | 1.02 | -1.45 (inactive) | -0.686 | -1.49 | -1.28 | -1.37 | -0.915 | 0.758
COC(=O)[C@@]1(Cc2ccc(F)cc2)[C@H]2c3cc(C(=O)N(C)C)n(CCCNc4ccc(C(F)(F)F)cc4Cl)c3C[C@H]2CN1C(=O)c1ccccc1 | 1.41 | 0.406 (inactive) | 1.06 (inactive) | 5.11 (inactive) | 3.36 | -1.3 (inactive) | 0.555 | 0.282 | 1.02 | 0.361 | 1.08 | 1.4 | 1.38 | -1.75 (inactive) | 0.808 | 1.29 | -0.19 | 1.2 | -0.667 | -0.0131
O=C(CS)NCCCCCCNC(=O)[C@H]1C[C@H]2C(=O)N3CCC[C@H]3C(=O)N2[C@H]1c1ccc(O)cc1 | 1.42 | -0.637 (inactive) | 0.0932 (inactive) | 0.369 (inactive) | 2.22 | -0.506 (inactive) | -0.0845 | 1.21 | 0.905 | -0.208 | 1.63 | 0.104 | 0.0018 | 1.46 (inactive) | 0.732 | -0.477 | -0.154 | 0.972 | 0.317 | 0.487
O=C1C2C=CC(C(O)CCc3ccccc3)N(Nc3ccccc3)C2C(=O)N1c1ccccc1 (stereo not given) | 1.49 | 0.655 (inactive) | 0.226 (inactive) | 1.43 (inactive) | 3.4 | -1.88 (inactive) | 0.231 | 0.0749 | 1.02 | 0.0864 | 0.692 | 1.18 | 1.29 | 0.35 (inactive) | 0.714 | 1.26 | -0.0133 | 0.425 | -0.194 | 0.205
O=c1cccc(-c2ccc3ccccc3c2)o1 | -0.387 | -11.9 (active) | -15 (active) | -3.02 (inactive) | -0.0751 | 1.82 (inactive) | 0.0673 | -0.0993 | -0.349 | -0.138 | -0.271 | 0.216 | 0.591 | -0.823 (inactive) | -0.0487 | -0.964 | 0.0697 | -0.0172 | -0.139 | 1.15
COc1ccc(C#Cc2ccc3c(c2)[C@]2(C(=O)N3)[C@H](c3ccc(OCCO)cc3)N3[C@H](c4ccccc4)[C@H](c4ccccc4)OC(=O)[C@H]3[C@@H]2C(=O)Nc2nc3ccccc3s2)cc1 | 1.54 | 2 (inactive) | 0.831 (inactive) | 1.44 (inactive) | 3.02 | 2.4 (inactive) | 0.135 | 0.57 | 1.12 | 0.238 | 1.29 | 0.771 | 0.72 | 3.63 (inactive) | 1.3 | 1.29 | 0.655 | 1.38 | 0.618 | 0.331
C=CCNC(=O)[C@@H]1[C@H]2C(=O)O[C@H](c3ccccc3)[C@H](c3ccccc3)N2[C@H](c2ccccc2OCCO)[C@@]12C(=O)N(C(=O)OCCOC)c1ccc(C#CCC(C(=O)OC)C(=O)OC)cc12 | 1.53 | 1.38 (inactive) | 2.06 (inactive) | 6.46 (inactive) | 3.56 | 0.221 (inactive) | 0.891 | 1.9 | 1.07 | 0.573 | 1.89 | 2 | 1.09 | -0.235 (inactive) | 1.43 | 1.31 | 1.25 | 1.5 | 1.34 | 1.33
CS(=O)(=O)CCOC(=O)C1=CC(c2ccc(CO)cc2)=CC(c2cccs2)N(Cc2cccc(OC(F)(F)F)c2)C=C1C(=O)OCCS(C)(=O)=O (stereo not given) | 1.34 | -0.246 (inactive) | -3.38 (inactive) | 2.41 (inactive) | 3.12 | -0.575 (inactive) | -0.0833 | 0.333 | 0.856 | -0.0688 | 0.472 | 0.15 | 0.211 | -0.164 (inactive) | 1.02 | 0.88 | 0.084 | 0.919 | 0.353 | 1.33
OCCCc1cc[n+](Cc2cccc(OC(F)(F)F)c2)cc1 | 1.54 | -0.747 (inactive) | -3.01 (inactive) | 0.71 (inactive) | 3.24 | -1.65 (inactive) | 0.2 | 0.962 | 1.04 | -0.0084 | 1.67 | 0.237 | 0.526 | -0.109 (inactive) | 0.0895 | 0.873 | 0.0648 | 1.03 | 0.346 | 1.14
